# Records with an inconclusive call do not appear. Active and inactive are the calls of the source. The call rests on the fitted dose curve; in most records, active means well fitted inhibition curve with a large enough effect; inconclusive means small, poorly fitted or top-dose-only effect; inactive means flat fitted curve, though single readings scatter.
# Tested on: HEK293
# Test: Cytotoxic Profiling of Annotated Libraries Using Quantitative High-Throughput Screening (AID 1296008); further: nearly all actives have a fitted effect of over 60% in size
# Conditions: Five cell lines viability, CellTiter-Glo ATP luminescence, 48-72 h; max response: hits give low values
# How it was run: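 Cytotoxicity was measured as CellTiter-Glo ATP luminescence, read after 10 min at room temperature. Compound treatment of the cells lasted 48 or 72 hr at 37 degrees Celsius in a qHTS format.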
# On the % scale 0 is the no-effect control and ±100 the full control effect; potency means the concentration at half of the fitted maximal effect.
Structure (SMILES),max response,Potency,outcome
CC1(C)CC[C@]2(C(=O)O)[C@H](O)C[C@]3(C)C(=CCC4[C@@]5(C)CC[C@H](O[C@@H]6O[C@H](CO[C@@H]7OC[C@H](O)[C@H](O)[C@H]7O[C@@H]7OC[C@@H](O)[C@H](O)[C@H]7O)[C@@H](O)[C@H](O)[C@H]6O[C@@H]6O[C@H](CO)[C@@H](O)[C@H](O)[C@H]6O)C(C)(C)C5CC[C@]43C)[C@@H]2C1 (stereo not given in full),-1.49% (inactive),–,–
O=C1C=CC2OC(c3ccccc3)C(O)C2O1 (stereo not given),–,23.1 µM (active),–
CC1=C(COC2OC(CO)C(O)C(O)C2O)C(C(CO)C(=O)O)CC1 (stereo not given),-0.67% (inactive),–,–
CC(C(O)/C=C/C(C)(C)O)C1CCC2(C)C3C(=O)C=C4C(CCC(O)C4(C)C)C3(C)CCC12C (stereo not given),-3.03% (inactive),–,–
C=C(CO)C12OC1C1(C)C(=CC2=O)C(O)C(O)CC1C (stereo not given),-0.602% (inactive),–,–
O=S(=O)(c1ccc(S(=O)(=O)n2cnc3ccccc32)cc1)N1CCCCCC1,-10.3% (inactive),–,–
C[C@H]1CC[C@@]2(OC1)O[C@H]1CC3C4CC[C@H]5C[C@@H](O)[C@H](O)C[C@]5(C)C4=CC(=O)[C@]3(C)[C@H]1[C@@H]2C (stereo not given in full),-6.34% (inactive),–,–
C/C1=C\C[C@]2(C)C(=O)C(O)=C([C@H](C)CO)[C@H]2C/C=C(\C)[C@@H](O)CC/C(C)=C/CC1,2.1% (inactive),–,–
COc1c(C)c(OCC(O)C(C)(C)O)cc2c1COC2=O (stereo not given),-24.2% (inactive),–,–
C1CCC[C@H]2CCCN3CC[C@@H](CCCCCC[C@@H]4CCCN5CC[C@@H](CC1)O[C@@H]45)O[C@@H]23,4.46% (inactive),–,–
Cc1cc(NC(=O)Nc2ccc(F)c(F)c2)n(-c2ccccc2)n1,-2.17% (inactive),–,–
C[C@@H]1CC[C@]2(C(=O)OC3OC(CO)C(O)C(O)C3O)CC[C@]3(C)C(=CCC4[C@@]5(C)CC[C@H](O)[C@](C)(C(=O)O)C5CC[C@]43C)C2[C@]1(C)O (stereo not given in full),-6.18% (inactive),–,–
O=C(NCC(O)CO)c1ccncc1Nc1ccc(I)cc1F (stereo not given),-15.9% (inactive),–,–
CC(O)CCC1C(CO[C@@H]2O[C@H](CO)[C@@H](O)[C@H](O)[C@H]2O)CC(O)CC1(C)C (stereo not given in full),1.92% (inactive),–,–
N#Cc1ccc(C(=O)N2CCC3(CC2)N=C(N)c2c(F)ccc(F)c2N3)cn1,-18.7% (inactive),–,–
COc1cc([C@H]2c3cc(O)c(OC)cc3C[C@@H](CO[C@@H]3O[C@H](CO)[C@@H](O)[C@H](O)[C@H]3O)[C@@H]2CO)ccc1O,-2.47% (inactive),–,–
CC(=O)NC1C(OC(C)(C)C2CCC3(C)C=C(C4CCC5C4(C)CC(O)C4OC(C(C)(C)O)CCC45C)CCC3O2)OC(CO)C(O)C1O (stereo not given),-2.64% (inactive),–,–
COC(=O)C1=CO[C@@H](O)C2C(CO)=CCC12 (stereo not given in full),4.75% (inactive),–,–
Nc1ncnc2c1ncn2CCNCCCCCO,4.45% (inactive),–,–
CC(=O)OC1C[C@]2(C)C(O)CC(C)=C[C@H](OC(=O)c3ccc(O)cc3)C2[C@]1(O)C(C)C (stereo not given in full),-3.03% (inactive),–,–
N#C[C@@H]1CCCN1C(=O)CNC12CC3CC(CC(O)(C3)C1)C2,-12.1% (inactive),–,–
COc1cc(C(=O)OC[C@H]2O[C@@H](Oc3ccccc3/C=C/C(=O)O)[C@H](O)[C@@H](O)[C@@H]2O)cc(OC)c1OC,-0.285% (inactive),–,–
CC(C)CC(=O)OC1OC=C(CO[C@@H]2O[C@H](CO)[C@@H](O)[C@H](O)[C@H]2O)C2CC(O)C(O)(CO)C12 (stereo not given in full),-1.23% (inactive),–,–
Cc1cc(Nc2nc(NC(C)c3ncc(F)cn3)ncc2Cl)n[nH]1 (stereo not given),-3.92% (inactive),–,–
CC(=O)O[C@H]1C[C@@](O)(C(C)C)C2[C@@H](OC(=O)c3ccc(O)cc3)C[C@@]3(C)O[C@H]3C[C@]21C (stereo not given in full),-5.37% (inactive),–,–
C=C[C@H]1C(O[C@@H]2O[C@H](CO)[C@@H](O)[C@H](O)[C@H]2O)OC=C2C(=O)N3CCc4c([nH]c5ccccc45)[C@H]3C[C@H]21 (stereo not given in full),-11.2% (inactive),–,–
O=C(CCCCN1CCOCC1)Nc1ccc(-c2cccnc2)cc1,0.956% (inactive),–,–
CCc1cc(CN2CC(C(=O)O)C2)sc1-c1noc(-c2ccc(Oc3ccccc3)cc2)n1,-73% (inactive),–,–
C[C@@H]1CCC2C(C)(C)[C@H](O)CC[C@]2(C)[C@@]12Cc1c(O)cc3c(c1O2)CN([C@@H](CCC(=O)O)C(=O)O)C3=O (stereo not given in full),–,–,inactive
CC1OC(OCC2OC(OC3CCC4(C)C(CCC5(C)C4CC=C4C6CC(C)(C)CCC6(C(=O)OC6OC(CO)C(O)C(O)C6O)CCC45C)C3(C)CO)C(O)C(O)C2O)C(O)C(O)C1O (stereo not given),-5.12% (inactive),–,–

# From PubChem BioAssay (NCATS)
